Source: PubChem BioAssay (EPA / NIEHS)
Results filed as inconclusive are left out. Activity calls are given as the source filed them. Rule for the calls: active = hit-call score of the fitted dose curve at least 0.9, where 1 is the maximum; inconclusive = response in the unintended direction; inactive = score below 0.9.

Assays:
NCBI gene 100848466 = assay: NVS_NR_bPR: NovaScreen (NVS) Nuclear Receptor Binding Assay for bovine Progextron Receptor (PR) (AID 2283343);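 for AC50: actives lower bound radioligand signal below DMSO meaning displacement of the label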
Procedure, shortened: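 Competitive radioligand binding with membranes from bovine uterus, scintillation read-out at 18 h post-dose. Compounds first tested in duplicate at 25 uM, then actives in concentration series; loss-of-signal relative to DMSO.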

[1] = biological target: bovine Estrogen Receptor (ER), ESR1 (gene 407238) (UniProt P49884); assay: NVS_NR_bER: NovaScreen (NVS) Nuclear Receptor Binding Assay for bovine Estrogen Receptor (ER) (AID 2283345);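 note: actives lower the bound radioligand count which means they displace the ER ligand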
Procedure, shortened: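 Cell-free radioligand binding with bovine uterine membrane extracts, read 18 hours after dosing by scintillation counting. Loss of signal versus DMSO baseline indicates displacement. Primary screen run in duplicate at 25 uM, actives followed in concentration series.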

[2] = biological target: Estrogen receptor (Homo sapiens) (UniProt P03372); assay: NVS_NR_hER: NovaScreen (NVS) Nuclear Receptor Binding Assay for human Estrogen Receptor (ER) (AID 2283348)
Procedure, shortened: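 Cell-free MCF7-derived ER preparation, specific radioligand displaced by test compound, read by scintillation counting 18 h post-dosing. Duplicate single-point 25 uM screen, then concentration-response confirmation; DMSO baseline.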

[3] = biological target: Estrogen receptor (Homo sapiens) (UniProt P03372); assay: OT_ER_ERaERa_1440: Odyssey Thera (OT) 24-hour HEK293T Protein-Complementation Assay for Estrogen Receptor-alpha/-alpha Homodimer (AID 2283349);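 note: hits raise fluorescence above DMSO for agonists and antagonists alike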
Procedure, shortened: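 HEK293T, stable ERα LBD (aa 310-547) homodimer PCA; 24 h compound exposure; mean fluorescence intensity (nuclear for agonists, nuclear plus cytoplasmic for antagonists) vs vehicle; positive fitting direction, DMSO baseline.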

[4] = biological target: Estrogen receptor (Homo sapiens) (UniProt P03372); assay: OT_ER_ERaERa_0480: Odyssey Thera (OT) 8-hour HEK293T Protein-Complementation Assay for Estrogen Receptor-alpha/-alpha Homodimer (AID 2283351);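 note: rise in fluorescence from reassembled reporter fragments on ERα LBD homodimer in nucleus or whole cell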
Procedure, shortened: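 Measures ERα LBD (aa 310-547) homodimer complementation in stably transfected HEK293T at 8 h post-dose, with fluorescence intensity quantified on a laser scanning cytometer relative to DMSO controls.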

[5] = biological target: Estrogen receptor (Homo sapiens) + Estrogen receptor beta (Homo sapiens) (UniProt P03372+Q92731); assay: OT_ER_ERaERb_1440: Odyssey Thera (OT) 24-hour HEK293T Protein-Complementation Assay for Estrogen Receptor-alpha/-beta Homodimer (AID 2283356);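 note: heteromer of ER alpha and ER beta binding domains; hits raise reporter fluorescence and both agonists and antagonists give an increase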
Procedure, shortened: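 HEK293T cells stably expressing a PCA pair of ERα LBD (aa 310-547) and ERβ LBD (aa 263-489) were dosed for 24 h. Fluorescence intensity increase versus DMSO vehicle was fitted as gain-of-signal.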

[6] = biological target: human Constitutive Androstane Receptor (CAR), NR1I3 (gene 9970) (UniProt Q14994); assay: NVS_NR_hCAR_Antagonist: NovaScreen (NVS) Nuclear Receptor Binding Assay for human Constitutive Androstane Receptor Antagonism (CAR) (AID 2283344)
Procedure, shortened: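 Single 25 uM duplicate primary screen, with concentration-series follow-up on actives. Cell-free binding format run in antagonist mode, TR-FRET signal taken 1 h post-dose; activity is signal loss relative to DMSO.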

[7] = biological target: chimpanzee Androgen Receptor (AR), AR (gene 747460) (UniProt O97775); assay: NVS_NR_cAR: NovaScreen (NVS) Nuclear Receptor Binding Assay for chimpanzee Androgen Receptor (AR) (AID 2283346);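 note: radioligand displacement from AR measured by scintillation counting in a cell-free assay; a loss of bound radioligand signal versus DMSO counts as binding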
Procedure, shortened: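 Cell-free competition binding with insect-cell (Sf9/Sf21) extracted chimpanzee AR; scintillation signal from lysate at 72 h. Screened in duplicate at 25 uM, then concentration-response for actives; fitting relative to DMSO.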

[8] = biological target: Bile acid receptor (Homo sapiens) (UniProt Q96RI1); assay: NVS_NR_hFXR_Antagonist: NovaScreen (NVS) Nuclear Receptor Binding Assay for human Farnesoid X Receptor Antagonism (FXR) (AID 2283350)
Procedure, shortened: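 Antagonist-format time-resolved FRET binding assay with extracted human receptor protein, read 1 hour after compound addition. Compounds first screened at 25 uM in duplicate, then actives tested in concentration series, with loss of signal relative to DMSO.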

[9] = biological target: bovine Gamma-Aminobutyric Acid Type A Receptor Agonist (GABAR Agonist), GABRA1 (gene 780973) (UniProt P08219); assay: NVS_LGIC_bGABAR_Agonist: NovaScreen (NVS) Ligand-Gated Ion Channel Assay for bovine Gamma-Aminobutyric Acid Type A Receptor Agonist (GABAR Agonist) (AID 2283338)
Procedure, shortened: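 Radioligand binding to bovine cerebellar membranes in agonist format, read by filter-based scintillation counting after 1 h. Primary screen in duplicate at 25 uM, with actives followed in concentration series. Gain of signal versus DMSO.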

[10] = biological target: Small conductance calcium-activated potassium channel protein 1 (Rattus norvegicus) (UniProt P70606); assay: NVS_IC_rKCaCh: NovaScreen (NVS) Ion Channel Assay for rat Potassium Channel, Ca2+ Act., VI (KCaCh) (AID 2283336)
Procedure, shortened: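 Filter-based scintillation counting of radioligand bound to rat forebrain membrane preparations, measured 1 h after compound addition. Primary screen used 25 uM in duplicate, with concentration-response follow-up; signal decrease relative to DMSO marks activity.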

[11] = biological target: Androgen Receptor/SRC-1 Co-activator, AR (gene 367) (UniProt P10275); assay: OT_AR_ARSRC1_0960: Odyssey Thera (OT) 16-hour HEK293T Protein-Complementation Assay for Androgen Receptor/SRC-1 Co-activator (AID 2283353);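 note: actives raise the signal above DMSO so potency reflects increased AR and SRC-1 complex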
Procedure, shortened: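 Sixteen-hour cell assay: Venus halves fused to AR and SRC-1 in HEK293T report binding. Images at 488/635 nm give an N/C ratio in the 488 nm channel over ≥400 cells, analysed as signal increase over DMSO.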

[12] = biological target: rat Gamma-Aminobutyric Acid Type A Receptor BDZ, alpha 6 site (GABARa6), Gabra6 (gene 29708) (UniProt P30191); assay: NVS_LGIC_rGABARa6: NovaScreen (NVS) Ligand-Gated Ion Channel Assay for rat Gamma-Aminobutyric Acid Type A Receptor BDZ, alpha 6 site (GABARa6) (AID 2283339)
Procedure, shortened: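 Actives from a 25 uM duplicate screen were retested in concentration series (max 50 uM). Specific radioligand displacement from rat cerebellar membranes was counted by filter-based scintillation at 1 h; DMSO served as baseline.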

[13] = biological target: rat Mineralocorticoid Receptor (MR), Nr3c2 (gene 25672) (UniProt P22199); assay: NVS_NR_rMR: NovaScreen (NVS) Nuclear Receptor Binding Assay for rat Mineralocorticoid Receptor (MR) (AID 2283355)
Procedure, shortened: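 Primary HTS ran in duplicate at a single 25 uM concentration, with concentration-series follow-up for actives. Receptor source: adrenalectomized rat brain supernatant, cell-free. Radioligand displacement read by scintillation at 24 h, relative to DMSO baseline.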

Measured: AC50

human Constitutive Androstane Receptor (CAR), NR1I3 (gene 9970), sequence (Q14994 whole entry, looked up): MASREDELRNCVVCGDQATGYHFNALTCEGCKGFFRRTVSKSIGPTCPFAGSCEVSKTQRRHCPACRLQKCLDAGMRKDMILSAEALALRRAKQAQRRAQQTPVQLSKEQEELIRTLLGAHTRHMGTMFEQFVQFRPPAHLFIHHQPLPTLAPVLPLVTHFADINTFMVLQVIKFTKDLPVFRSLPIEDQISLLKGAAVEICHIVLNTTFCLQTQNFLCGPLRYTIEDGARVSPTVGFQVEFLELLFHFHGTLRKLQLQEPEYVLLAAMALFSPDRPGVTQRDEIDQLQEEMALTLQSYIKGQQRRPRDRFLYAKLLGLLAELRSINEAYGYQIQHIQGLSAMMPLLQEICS
chimpanzee Androgen Receptor (AR), AR (gene 747460), sequence (O97775 whole entry, looked up): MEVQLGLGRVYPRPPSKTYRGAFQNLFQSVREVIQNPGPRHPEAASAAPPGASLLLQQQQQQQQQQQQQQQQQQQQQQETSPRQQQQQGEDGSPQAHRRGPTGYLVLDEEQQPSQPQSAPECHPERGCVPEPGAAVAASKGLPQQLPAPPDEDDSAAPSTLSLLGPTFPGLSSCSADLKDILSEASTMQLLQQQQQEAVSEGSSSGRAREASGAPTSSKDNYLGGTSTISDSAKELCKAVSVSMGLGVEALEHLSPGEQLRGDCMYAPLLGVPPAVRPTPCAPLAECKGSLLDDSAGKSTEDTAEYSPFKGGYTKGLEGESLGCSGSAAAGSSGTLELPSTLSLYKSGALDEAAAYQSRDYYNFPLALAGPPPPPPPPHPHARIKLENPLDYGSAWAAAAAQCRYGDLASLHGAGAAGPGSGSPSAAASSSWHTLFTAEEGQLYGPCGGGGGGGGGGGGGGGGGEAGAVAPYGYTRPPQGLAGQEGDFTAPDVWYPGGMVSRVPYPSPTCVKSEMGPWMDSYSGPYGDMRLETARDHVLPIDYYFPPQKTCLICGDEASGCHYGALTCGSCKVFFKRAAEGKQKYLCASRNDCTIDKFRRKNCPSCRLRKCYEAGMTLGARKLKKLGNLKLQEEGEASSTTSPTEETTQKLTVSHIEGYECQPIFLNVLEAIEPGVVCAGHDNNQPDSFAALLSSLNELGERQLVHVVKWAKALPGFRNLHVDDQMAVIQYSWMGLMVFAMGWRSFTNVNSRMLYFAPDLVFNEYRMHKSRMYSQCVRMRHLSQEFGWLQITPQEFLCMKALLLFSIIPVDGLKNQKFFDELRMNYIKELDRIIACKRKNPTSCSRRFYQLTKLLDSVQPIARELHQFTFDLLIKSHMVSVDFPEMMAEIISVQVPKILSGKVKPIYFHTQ
Estrogen receptor (Homo sapiens), sequence (P03372 whole entry, looked up, the tested form may be a part): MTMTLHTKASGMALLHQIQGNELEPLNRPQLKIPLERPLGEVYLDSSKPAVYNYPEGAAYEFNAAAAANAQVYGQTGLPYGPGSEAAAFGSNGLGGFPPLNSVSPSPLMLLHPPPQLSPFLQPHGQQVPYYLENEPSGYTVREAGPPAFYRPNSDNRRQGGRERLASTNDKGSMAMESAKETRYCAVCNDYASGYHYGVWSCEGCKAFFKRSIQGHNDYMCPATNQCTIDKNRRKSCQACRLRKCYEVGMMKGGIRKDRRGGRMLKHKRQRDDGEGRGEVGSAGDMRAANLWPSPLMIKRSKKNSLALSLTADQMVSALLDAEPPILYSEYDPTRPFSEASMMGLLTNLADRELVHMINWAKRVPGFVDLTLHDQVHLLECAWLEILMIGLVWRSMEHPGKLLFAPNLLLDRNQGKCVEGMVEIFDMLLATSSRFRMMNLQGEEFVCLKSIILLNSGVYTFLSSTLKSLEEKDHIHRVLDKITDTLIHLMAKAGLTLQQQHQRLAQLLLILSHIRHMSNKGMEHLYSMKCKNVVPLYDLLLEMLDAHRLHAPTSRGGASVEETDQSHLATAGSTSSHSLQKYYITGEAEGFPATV
Estrogen receptor (Homo sapiens) + Estrogen receptor beta (Homo sapiens), sequence (P03372 whole entry, looked up, the tested form may be a part): as above
Estrogen receptor (Homo sapiens) + Estrogen receptor beta (Homo sapiens), sequence (Q92731 whole entry, looked up, the tested form may be a part): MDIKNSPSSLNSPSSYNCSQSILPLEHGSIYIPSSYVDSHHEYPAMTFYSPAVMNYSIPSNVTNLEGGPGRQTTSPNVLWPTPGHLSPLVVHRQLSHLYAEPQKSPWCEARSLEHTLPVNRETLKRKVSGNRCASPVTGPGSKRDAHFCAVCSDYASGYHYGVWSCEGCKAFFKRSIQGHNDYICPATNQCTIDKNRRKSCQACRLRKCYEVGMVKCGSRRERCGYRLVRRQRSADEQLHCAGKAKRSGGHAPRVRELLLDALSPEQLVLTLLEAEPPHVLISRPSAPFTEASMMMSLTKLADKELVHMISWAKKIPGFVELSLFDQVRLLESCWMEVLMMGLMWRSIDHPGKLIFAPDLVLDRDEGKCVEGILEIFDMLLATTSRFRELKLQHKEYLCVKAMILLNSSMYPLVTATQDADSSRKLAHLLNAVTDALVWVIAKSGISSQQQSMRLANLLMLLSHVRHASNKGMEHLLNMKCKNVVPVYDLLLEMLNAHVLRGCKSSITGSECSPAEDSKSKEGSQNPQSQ
bovine Estrogen Receptor (ER), ESR1 (gene 407238), sequence (P49884 whole entry, looked up): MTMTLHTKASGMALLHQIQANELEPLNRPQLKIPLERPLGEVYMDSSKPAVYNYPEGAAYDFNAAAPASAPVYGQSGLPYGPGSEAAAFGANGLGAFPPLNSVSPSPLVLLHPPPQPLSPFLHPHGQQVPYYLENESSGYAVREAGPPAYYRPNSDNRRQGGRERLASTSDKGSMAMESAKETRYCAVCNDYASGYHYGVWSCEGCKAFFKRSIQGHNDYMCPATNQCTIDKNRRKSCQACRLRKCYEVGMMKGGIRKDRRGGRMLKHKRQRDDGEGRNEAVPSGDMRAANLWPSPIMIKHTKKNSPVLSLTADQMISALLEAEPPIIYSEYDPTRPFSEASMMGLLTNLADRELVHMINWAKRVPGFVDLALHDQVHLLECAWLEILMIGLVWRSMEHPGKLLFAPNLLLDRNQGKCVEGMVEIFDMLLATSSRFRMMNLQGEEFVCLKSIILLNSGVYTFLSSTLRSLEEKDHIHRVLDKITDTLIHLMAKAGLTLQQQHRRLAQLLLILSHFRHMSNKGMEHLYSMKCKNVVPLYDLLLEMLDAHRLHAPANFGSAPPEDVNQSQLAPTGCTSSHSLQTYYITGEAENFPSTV
bovine Gamma-Aminobutyric Acid Type A Receptor Agonist (GABAR Agonist), GABRA1 (gene 780973), sequence (P08219 whole entry, looked up): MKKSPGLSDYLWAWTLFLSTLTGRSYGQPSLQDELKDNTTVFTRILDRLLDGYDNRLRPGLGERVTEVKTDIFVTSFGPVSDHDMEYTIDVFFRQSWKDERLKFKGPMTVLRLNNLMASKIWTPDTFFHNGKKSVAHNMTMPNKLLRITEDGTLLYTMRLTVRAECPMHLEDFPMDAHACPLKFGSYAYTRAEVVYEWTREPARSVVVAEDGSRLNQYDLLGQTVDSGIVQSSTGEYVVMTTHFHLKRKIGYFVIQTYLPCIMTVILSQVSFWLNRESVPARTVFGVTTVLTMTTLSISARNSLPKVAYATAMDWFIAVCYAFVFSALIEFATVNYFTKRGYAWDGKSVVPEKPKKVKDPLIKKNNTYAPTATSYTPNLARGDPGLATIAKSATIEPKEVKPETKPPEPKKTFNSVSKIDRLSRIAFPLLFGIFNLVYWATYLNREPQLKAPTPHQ
Bile acid receptor (Homo sapiens), sequence (Q96RI1 whole entry, looked up): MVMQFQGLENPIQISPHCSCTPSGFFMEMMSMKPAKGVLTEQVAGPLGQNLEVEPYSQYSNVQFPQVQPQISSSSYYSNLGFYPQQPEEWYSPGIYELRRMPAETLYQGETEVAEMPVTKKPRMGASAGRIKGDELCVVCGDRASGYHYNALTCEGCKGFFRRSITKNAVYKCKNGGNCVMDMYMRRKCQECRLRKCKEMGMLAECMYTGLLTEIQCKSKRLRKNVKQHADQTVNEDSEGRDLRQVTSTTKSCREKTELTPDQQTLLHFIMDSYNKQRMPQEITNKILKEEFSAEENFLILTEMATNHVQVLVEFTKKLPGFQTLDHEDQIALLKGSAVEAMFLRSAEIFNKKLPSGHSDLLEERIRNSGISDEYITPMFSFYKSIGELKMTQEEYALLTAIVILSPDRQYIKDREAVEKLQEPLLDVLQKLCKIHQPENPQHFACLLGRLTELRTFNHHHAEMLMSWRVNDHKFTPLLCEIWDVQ
rat Gamma-Aminobutyric Acid Type A Receptor BDZ, alpha 6 site (GABARa6), Gabra6 (gene 29708), sequence (P30191 whole entry, looked up): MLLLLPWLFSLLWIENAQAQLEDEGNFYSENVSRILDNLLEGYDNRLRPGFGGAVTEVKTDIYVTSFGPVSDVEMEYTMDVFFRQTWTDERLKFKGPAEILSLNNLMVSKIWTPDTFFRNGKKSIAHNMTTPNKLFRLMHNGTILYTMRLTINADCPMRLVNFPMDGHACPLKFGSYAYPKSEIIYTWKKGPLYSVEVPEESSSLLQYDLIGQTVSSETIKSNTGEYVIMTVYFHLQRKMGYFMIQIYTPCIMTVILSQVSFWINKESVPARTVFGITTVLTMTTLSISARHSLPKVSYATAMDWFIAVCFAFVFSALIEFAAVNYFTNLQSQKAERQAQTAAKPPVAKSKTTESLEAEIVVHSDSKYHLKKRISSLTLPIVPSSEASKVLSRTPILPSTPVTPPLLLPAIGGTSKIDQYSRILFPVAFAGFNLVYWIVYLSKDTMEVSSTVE

COP(=S)(OC)Oc1ccc(SC)c(C)c1
inactive: [1] | [2] | [3] | [4] | [5]
active: NCBI gene 100848466 16.3 µM

CCCN(CCOc1c(Cl)cc(Cl)cc1Cl)C(=O)n1ccnc1
active: NCBI gene 100848466 5.4 µM | [6] 32 µM | [7] 19.7 µM
inactive: [8]

[2H]C1([2H])[n+]2ccccc2-c2cccc[n+]2C1([2H])[2H]
inactive: [9]

N#CN
inactive: [10] | [3] | [4] | [5]

O=S(=O)(O)C(F)(F)C(F)(F)C(F)(F)C(F)(F)C(F)(F)C(F)(F)C(F)(F)C(F)(F)F
active: NCBI gene 100848466 25 µM [middle of 5 runs] | [7] 5.81 µM
inactive: [9]

O=[N+]([O-])/N=C1\NCCN1Cc1ccc(Cl)nc1
inactive: [9] | NCBI gene 100848466 | [2] | [3] | [8] | [4] | [11] | [5]

CC1(C)C(C=C(Cl)Cl)C1C(=O)OC(C#N)c1ccc(F)c(Oc2ccccc2)c1 (centres undefined)
inactive: NCBI gene 100848466 | [6] | [1] | [2] | [3] | [5]

CC(C)(C)C(O)/C(=C\c1ccc(Cl)cc1Cl)n1cncn1 (centres undefined)
inactive: NCBI gene 100848466 | [1] | [3] | [4] | [5]
active: [7] 1.51 µM

ClC1C(Cl)C(Cl)C(Cl)C(Cl)C1Cl (centres undefined)
inactive: NCBI gene 100848466

O=C(Nc1ccccc1)Nc1cnns1
active: [12] 3.68 µM
inactive: [3] | [4] | [5]

CNC(=O)CSP(=S)(OC)OC
inactive: NCBI gene 100848466 | [3] | [4] | [13] | [5]

COP(=S)(OC)Oc1ccc([N+](=O)[O-])cc1
inactive: [6] | [8] | [4] | [5]
active: NCBI gene 100848466 7.33 µM | [7] 14.6 µM
